Out of some 360,000 compounds screened, about 2,300 (0.64%) were called active. The full list was thinned out, with actives kept by preference. A number with no mark means an inactive call.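 The calls were made as follows: active = compounds giving at least 50% protection of heart cells from peroxide-induced death in the single-dose screen, raw or plate-pattern-corrected value; inactive = the rest.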
Experiment: H9c2 cardiomyocyte survival under peroxide injury – uHTS, H9c2 cells, ATPLite luminescence, primary screen (AID 588492);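 also: 0% = DMSO wells with peroxide and 100% = DMSO wells without peroxide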
Details: H9c2 cardiomyocytes, 2 h, at 20 µM, active compounds read high

SMILES | protection from H2O2 cell death
CCOC(=O)Cc1csc(SCc2cc(=O)oc3cc(O)ccc23)n1 | 55.7% (active)
Cc1nn(Cc2ccccc2Cl)c(C)c1NC(=O)Cn1nc([N+](=O)[O-])c(Cl)c1C | 15.4%
CCOc1ccc(OCC)c(NC(=O)CSc2nnc(Cn3cnc4ccccc43)n2C)c1 | -3.2%
CCc1nc2ccc(C(=O)N(C)Cc3ccco3)cn2c1N(C)C(=O)Cc1ccccc1 | -2.1%
COc1ccc(C(=O)NNC(=O)c2cc(C)[nH]n2)cc1 | 7.7%
COc1ccccc1C(=O)NC(CCSC)C(=O)NNC(=O)c1ccccc1C (stereo unspecified) | 4.9%
CCOC(=O)Cc1csc(NC(=O)COc2ccc3c(C)cc(=O)oc3c2)n1 | 71.2% (active)
CCOc1ccc(-c2ccc(SCC(=O)N3CCOCC3)nn2)cc1 | -13.9%
COc1ccc(C(=O)COC(=O)c2ccc([N+](=O)[O-])s2)cc1OC | 61.6% (active)
CC(C)(C)C(=O)Nc1cccc(-c2ccc[nH]2)n1 | 5.3%
Cc1nn(C)c(C)c1S(=O)(=O)N1CCC(CO)(Cc2ccc(Cl)cc2)CC1 | -21.2%
CC(=O)c1cccc(-c2cnc3c(NC=O)cc(-c4ccc(N(C)C)cc4)cn23)c1 | 34.4%
Nc1nc2cc(Cl)ccc2n1N | 1.6%
COc1ccc(S(=O)(=O)/N=C2\C=C(NS(=O)(=O)c3ccccc3)C(=O)c3ccccc32)cc1 | -11.4%
COc1ccc(-c2nc3ccccc3n2CCC(C)C)cc1OC | 6.5%
O=C(COc1nsnc1N1CCOCC1)Nc1ccccc1Cl | 1.1%
CCCCC(=O)Nc1ccc2c(c1)C(=O)NC2=O | 9.9%
CCOC(=O)C1CCN(S(=O)(=O)c2ccc3c(c2)N(C)C(=O)CC(=O)N3C)CC1 | -1.6%
CC(C)=CCc1ccc(O)c(=O)cc1C(C)C | 54.2% (active)
CC1CCC2(CC1)NC(=O)N(CC(=O)c1cccn1C)C2=O (stereo unspecified) | 7.1%
COc1ccc(N2CCN(C(=O)COc3ccc4c(C)cc(=O)oc4c3)CC2)cc1 | 19.4%
Cn1c2c(c(=O)n(C)c1=O)C(c1cccc([N+](=O)[O-])c1)Nc1ccccc1O2 (stereo unspecified) | 61.2% (active)
O=C(OCCOCn1cc(Br)c(=O)[nH]c1=O)c1ccccc1 | 7.1%
CO/N=C(/CS(=O)(=O)c1ccc(Br)cc1)c1ccc(OC)cc1 | -11.9%
O=C(NCCc1ccccc1)/C(=C\c1ccc([N+](=O)[O-])cc1)NC(=O)c1ccccc1 | 16.6%
CCC(=O)Nc1ccccc1C(=O)N1CCN(Cc2ccccc2)CC1 | 5.1%

Reference: PubChem BioAssay AID588492 (Sanford-Burnham Center for Chemical Genomics, 2011)
